What all share (experiment): DAPPL (digital affinity profiling via proximity ligation, sequencing); 10 mM Tris-HCl pH 7.5, 50 mM NaCl, 1 mM DTT, 4% glycerol, room temperature, 30 min; GST-TFs on glutathione beads, 16-mer random dsDNA library, 0.1% formaldehyde crosslink after washing; high values mean tight binding
Assay [1] has as its target T1, FLI1 (Homo sapiens, UniProt Q01543 1-452).
T1 sequence: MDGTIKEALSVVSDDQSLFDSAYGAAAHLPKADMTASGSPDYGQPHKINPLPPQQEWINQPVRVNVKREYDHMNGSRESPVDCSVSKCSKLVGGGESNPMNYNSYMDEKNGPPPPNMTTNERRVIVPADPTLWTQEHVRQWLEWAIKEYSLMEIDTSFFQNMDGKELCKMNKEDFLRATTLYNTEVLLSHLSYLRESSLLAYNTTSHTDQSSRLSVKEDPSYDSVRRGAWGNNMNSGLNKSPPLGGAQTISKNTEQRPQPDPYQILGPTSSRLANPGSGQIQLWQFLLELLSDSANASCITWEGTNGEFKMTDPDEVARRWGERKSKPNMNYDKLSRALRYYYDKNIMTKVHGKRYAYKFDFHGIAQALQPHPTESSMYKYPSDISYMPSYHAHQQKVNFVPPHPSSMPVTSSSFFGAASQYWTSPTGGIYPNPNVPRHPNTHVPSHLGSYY
Particulars: protein: recombinant; tags: N-terminal GST; dsDNA, one strand shown. The method in brief:
(§1)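 Yeast served to express human transcription factors as GST fusions, which were then captured on glutathione beads and labelled with DNA barcodes. Pooled with a tag-only sample, they were incubated with 200 nmole of a 16-mer random double-stranded DNA library for 30 min at room temperature in Tris/NaCl/DTT/glycerol buffer, washed, crosslinked with 0.1% formaldehyde, ligated by proximity, amplified by PCR and sequenced. Dividing each hexamer's read frequency for a factor by its frequency for the tag-only sample gives the binding signal.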

The target in assay [2] is T2, ELK1 (Homo sapiens, UniProt P19419 1-428).
T2 sequence: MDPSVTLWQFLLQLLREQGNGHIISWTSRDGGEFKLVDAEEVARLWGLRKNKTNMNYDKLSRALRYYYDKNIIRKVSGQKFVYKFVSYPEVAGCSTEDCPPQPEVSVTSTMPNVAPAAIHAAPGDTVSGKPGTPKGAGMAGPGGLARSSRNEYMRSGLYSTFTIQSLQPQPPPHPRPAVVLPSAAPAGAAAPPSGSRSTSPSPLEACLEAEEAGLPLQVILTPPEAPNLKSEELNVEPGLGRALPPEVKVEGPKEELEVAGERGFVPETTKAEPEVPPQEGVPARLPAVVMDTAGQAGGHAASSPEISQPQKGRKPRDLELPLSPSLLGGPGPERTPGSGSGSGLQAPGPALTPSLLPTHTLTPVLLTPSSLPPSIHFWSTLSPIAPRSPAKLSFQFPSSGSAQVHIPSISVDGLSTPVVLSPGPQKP
Particulars: protein: recombinant; tags: N-terminal GST; dsDNA, one strand shown. The method in brief: as §1

Assay [3] deals with T3, GABPA (Homo sapiens, UniProt Q06546 1-454).
T3 sequence: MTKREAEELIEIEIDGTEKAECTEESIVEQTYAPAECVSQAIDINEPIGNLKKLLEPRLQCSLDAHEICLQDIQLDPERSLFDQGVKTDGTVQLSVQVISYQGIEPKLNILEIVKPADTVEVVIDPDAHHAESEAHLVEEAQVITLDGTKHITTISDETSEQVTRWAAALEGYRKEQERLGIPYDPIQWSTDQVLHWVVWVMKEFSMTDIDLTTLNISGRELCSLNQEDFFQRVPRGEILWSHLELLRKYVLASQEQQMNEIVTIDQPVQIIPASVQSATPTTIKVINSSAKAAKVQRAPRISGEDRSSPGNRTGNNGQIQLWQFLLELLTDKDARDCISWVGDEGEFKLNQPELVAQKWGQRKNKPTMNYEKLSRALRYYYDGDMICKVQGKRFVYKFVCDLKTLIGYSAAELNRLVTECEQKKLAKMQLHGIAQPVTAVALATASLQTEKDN
The note with it: protein: recombinant; tags: N-terminal GST; dsDNA, one strand shown. The method in brief:
as §1

Assay [4] concerns the target T4, ERG (Homo sapiens, UniProt P11308 1-479).
T4 sequence: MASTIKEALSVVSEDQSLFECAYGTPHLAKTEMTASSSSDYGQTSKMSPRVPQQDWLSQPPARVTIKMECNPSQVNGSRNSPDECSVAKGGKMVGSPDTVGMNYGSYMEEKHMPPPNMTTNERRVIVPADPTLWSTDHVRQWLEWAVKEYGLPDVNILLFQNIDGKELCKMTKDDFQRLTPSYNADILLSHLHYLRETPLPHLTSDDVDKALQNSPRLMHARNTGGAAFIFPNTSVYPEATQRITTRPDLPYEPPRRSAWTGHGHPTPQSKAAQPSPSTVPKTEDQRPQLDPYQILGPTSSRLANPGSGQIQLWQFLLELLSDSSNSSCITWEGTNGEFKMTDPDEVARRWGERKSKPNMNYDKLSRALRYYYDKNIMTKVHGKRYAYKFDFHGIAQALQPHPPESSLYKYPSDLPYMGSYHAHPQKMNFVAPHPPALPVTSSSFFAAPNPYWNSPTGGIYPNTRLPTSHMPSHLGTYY
Particulars: protein: recombinant; tags: N-terminal GST; dsDNA, one strand shown. The method in brief:
as §1

Assay [5] deals with ELF1 (Homo sapiens, UniProt P32519 1-619). Particulars: protein: recombinant; tags: N-terminal GST; dsDNA, one strand shown. The essentials: as §1
Assay [6] has as its target T5, EHF (Homo sapiens, UniProt Q9NZC4 1-300).
T5 sequence: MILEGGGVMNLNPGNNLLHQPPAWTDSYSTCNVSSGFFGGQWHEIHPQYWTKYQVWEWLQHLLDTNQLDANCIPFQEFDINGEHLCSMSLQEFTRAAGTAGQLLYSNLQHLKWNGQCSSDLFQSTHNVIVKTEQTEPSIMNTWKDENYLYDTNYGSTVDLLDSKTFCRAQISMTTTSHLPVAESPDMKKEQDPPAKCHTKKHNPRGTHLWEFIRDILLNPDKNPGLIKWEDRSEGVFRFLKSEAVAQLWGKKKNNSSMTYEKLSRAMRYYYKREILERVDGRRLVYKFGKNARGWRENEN
The note with it: protein: recombinant; tags: N-terminal GST; dsDNA, one strand shown. The method in brief:
as §1

Assay [7] concerns the target SPI1 (Homo sapiens, UniProt P17947 1-270). The note with it: protein: recombinant; tags: N-terminal GST; dsDNA, one strand shown. The method in brief:
as §1

Assay [8] has as its target SPIB (Homo sapiens, UniProt Q01892 1-262). The note with it: protein: recombinant; tags: N-terminal GST; dsDNA, one strand shown. The method in brief:
as §1

For assay [9], the target named is T6, ELK3 (Homo sapiens, UniProt P41970 1-407).
T6 sequence: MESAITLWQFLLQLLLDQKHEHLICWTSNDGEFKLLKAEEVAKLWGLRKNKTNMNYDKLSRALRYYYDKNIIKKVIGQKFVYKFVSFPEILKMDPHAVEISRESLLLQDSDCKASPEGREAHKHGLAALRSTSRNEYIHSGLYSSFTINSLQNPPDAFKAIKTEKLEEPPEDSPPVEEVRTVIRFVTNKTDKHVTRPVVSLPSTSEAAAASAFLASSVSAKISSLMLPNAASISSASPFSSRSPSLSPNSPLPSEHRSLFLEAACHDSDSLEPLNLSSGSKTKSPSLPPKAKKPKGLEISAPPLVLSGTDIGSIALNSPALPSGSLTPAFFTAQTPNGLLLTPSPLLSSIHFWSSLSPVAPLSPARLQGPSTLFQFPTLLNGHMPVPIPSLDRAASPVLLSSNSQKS
Particulars: protein: recombinant; tags: N-terminal GST; dsDNA, one strand shown. The essentials: as §1

Assay [10] concerns the target T7, FEV (Homo sapiens, UniProt Q99581 1-238).
T7 sequence: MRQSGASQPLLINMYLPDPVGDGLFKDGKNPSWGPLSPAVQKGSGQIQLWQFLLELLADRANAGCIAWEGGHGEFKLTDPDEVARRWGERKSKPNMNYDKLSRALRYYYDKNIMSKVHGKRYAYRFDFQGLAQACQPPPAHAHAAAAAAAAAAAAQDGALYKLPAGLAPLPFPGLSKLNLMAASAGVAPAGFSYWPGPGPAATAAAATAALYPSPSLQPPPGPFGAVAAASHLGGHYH
Particulars: protein: recombinant; tags: N-terminal GST; dsDNA, one strand shown. The method in brief:
as §1

The target of assay [11] is ETV5 (Homo sapiens, UniProt P41161 1-510). The note with it: protein: recombinant; tags: N-terminal GST; dsDNA, one strand shown. The method in brief: as §1
Assay [12] concerns the target HSF1 (Homo sapiens, UniProt Q00613 1-529). The note with it: protein: recombinant; tags: N-terminal GST; chain copies: 3; dsDNA, one strand shown. The essentials:
as §1

Assay [13] concerns the target T8, SPIC (Homo sapiens, UniProt Q8N5J4 1-248).
T8 sequence: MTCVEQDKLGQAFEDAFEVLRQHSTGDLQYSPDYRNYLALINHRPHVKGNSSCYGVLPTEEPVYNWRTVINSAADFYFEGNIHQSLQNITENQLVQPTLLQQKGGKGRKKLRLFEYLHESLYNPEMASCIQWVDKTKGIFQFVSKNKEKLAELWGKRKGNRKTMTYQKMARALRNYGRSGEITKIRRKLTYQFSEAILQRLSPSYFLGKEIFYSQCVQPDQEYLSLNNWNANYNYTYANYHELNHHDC
Particulars: protein: recombinant; tags: N-terminal GST; dsDNA, one strand shown. The method in brief:
as §1

The target of assay [14] is ELF4 (Homo sapiens, UniProt Q99607 1-663). The note with it: protein: recombinant; tags: N-terminal GST; dsDNA, one strand shown. The method in brief:
as §1

In assay [15] the target is T9, ELK4 (Homo sapiens, UniProt P28324-2 1-405).
T9 sequence: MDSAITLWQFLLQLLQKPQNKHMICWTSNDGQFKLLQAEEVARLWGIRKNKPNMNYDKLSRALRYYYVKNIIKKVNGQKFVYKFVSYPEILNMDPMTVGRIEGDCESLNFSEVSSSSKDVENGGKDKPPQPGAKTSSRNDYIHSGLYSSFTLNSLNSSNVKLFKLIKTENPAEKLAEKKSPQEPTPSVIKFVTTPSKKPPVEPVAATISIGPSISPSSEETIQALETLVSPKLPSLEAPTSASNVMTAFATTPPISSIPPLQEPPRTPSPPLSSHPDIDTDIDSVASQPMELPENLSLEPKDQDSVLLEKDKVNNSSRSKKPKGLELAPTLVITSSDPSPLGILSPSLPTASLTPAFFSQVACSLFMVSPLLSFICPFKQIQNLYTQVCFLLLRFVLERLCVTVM
Particulars: protein: recombinant; tags: N-terminal GST; dsDNA, one strand shown. The essentials: as §1

The target in assay [16] is T10, ELF3 (Homo sapiens, UniProt P78545 1-371).
T10 sequence: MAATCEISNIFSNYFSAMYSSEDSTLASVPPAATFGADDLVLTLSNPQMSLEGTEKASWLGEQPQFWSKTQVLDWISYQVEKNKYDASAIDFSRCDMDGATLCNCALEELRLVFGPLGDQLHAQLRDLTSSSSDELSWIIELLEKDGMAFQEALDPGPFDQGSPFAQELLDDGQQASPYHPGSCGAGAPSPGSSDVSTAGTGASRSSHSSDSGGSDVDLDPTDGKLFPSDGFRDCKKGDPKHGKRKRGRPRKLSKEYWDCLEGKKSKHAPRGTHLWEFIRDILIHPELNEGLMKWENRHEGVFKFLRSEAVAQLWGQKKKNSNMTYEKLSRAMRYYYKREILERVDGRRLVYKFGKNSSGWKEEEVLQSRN
Particulars: protein: recombinant; tags: N-terminal GST; dsDNA, one strand shown. The method in brief: as §1

Assay [17] addresses CRX (Homo sapiens, UniProt O43186 1-299). The note with it: protein: recombinant; tags: N-terminal GST; dsDNA, one strand shown. The essentials: as §1
Assay [18] concerns the target ETV1 (Homo sapiens, UniProt P50549 1-477). The note with it: protein: recombinant; tags: N-terminal GST; dsDNA, one strand shown. The essentials:
as §1

ELF4, sequence (Q99607 whole entry): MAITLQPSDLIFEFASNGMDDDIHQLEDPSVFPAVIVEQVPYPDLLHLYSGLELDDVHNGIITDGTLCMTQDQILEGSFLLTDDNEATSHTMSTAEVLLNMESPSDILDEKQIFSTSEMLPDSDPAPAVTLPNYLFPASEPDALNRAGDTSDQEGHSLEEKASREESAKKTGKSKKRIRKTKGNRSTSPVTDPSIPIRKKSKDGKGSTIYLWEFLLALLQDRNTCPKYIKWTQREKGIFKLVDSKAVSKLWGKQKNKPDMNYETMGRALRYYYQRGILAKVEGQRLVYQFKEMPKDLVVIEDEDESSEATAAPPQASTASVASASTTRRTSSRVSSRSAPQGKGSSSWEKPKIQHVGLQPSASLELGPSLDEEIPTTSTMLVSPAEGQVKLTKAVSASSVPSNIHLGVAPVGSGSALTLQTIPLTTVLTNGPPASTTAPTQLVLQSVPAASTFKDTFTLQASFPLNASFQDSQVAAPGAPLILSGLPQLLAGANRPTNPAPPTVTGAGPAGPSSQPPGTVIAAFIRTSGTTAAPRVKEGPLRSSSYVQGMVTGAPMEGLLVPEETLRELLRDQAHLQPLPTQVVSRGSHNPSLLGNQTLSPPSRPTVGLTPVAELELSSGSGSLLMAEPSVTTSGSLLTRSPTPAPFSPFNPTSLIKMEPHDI
SPIB, sequence (Q01892 whole entry): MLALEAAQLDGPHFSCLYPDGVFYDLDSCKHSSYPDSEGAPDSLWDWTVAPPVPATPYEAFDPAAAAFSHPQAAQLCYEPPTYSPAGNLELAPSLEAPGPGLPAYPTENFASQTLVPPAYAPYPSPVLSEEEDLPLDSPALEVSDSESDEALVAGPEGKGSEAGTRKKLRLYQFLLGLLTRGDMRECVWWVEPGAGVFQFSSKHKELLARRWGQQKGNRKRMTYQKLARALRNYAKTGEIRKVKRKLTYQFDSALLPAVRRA
ETV1, sequence (P50549 whole entry): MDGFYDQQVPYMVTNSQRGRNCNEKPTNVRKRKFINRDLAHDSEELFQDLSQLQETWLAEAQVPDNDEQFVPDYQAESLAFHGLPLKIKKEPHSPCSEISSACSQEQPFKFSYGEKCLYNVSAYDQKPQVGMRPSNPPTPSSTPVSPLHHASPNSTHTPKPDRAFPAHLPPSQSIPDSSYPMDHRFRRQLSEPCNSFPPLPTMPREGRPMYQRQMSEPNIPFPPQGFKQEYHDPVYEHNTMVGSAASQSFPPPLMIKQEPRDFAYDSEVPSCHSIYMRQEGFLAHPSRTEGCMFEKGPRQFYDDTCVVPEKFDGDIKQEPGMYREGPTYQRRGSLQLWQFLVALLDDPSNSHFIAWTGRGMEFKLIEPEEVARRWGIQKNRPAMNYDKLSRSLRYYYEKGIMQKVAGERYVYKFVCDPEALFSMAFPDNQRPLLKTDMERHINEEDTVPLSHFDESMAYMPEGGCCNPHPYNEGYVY
HSF1, sequence (Q00613 whole entry): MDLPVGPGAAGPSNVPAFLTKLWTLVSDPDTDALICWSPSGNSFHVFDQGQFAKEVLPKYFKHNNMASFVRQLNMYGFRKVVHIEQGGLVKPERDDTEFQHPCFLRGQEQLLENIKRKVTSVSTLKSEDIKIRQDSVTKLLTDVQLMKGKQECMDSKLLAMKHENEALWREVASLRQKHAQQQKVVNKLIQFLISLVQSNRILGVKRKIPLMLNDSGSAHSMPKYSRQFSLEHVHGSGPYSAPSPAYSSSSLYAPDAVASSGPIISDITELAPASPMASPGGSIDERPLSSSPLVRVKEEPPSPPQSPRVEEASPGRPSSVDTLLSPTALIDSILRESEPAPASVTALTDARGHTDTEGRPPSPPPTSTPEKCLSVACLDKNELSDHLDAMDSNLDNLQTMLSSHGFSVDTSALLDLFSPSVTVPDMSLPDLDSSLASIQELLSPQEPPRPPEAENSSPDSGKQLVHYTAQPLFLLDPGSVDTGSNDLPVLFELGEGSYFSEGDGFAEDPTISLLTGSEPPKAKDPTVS
CRX, sequence (O43186 whole entry): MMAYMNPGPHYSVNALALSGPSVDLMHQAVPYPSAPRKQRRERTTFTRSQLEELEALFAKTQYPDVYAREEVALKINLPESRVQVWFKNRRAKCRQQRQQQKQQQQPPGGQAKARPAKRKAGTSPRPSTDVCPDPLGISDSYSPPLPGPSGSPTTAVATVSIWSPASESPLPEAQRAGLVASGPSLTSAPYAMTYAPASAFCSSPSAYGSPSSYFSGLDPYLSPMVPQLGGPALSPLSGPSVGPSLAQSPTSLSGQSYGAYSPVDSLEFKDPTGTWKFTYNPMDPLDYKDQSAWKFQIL
ELF1, sequence (P32519 whole entry): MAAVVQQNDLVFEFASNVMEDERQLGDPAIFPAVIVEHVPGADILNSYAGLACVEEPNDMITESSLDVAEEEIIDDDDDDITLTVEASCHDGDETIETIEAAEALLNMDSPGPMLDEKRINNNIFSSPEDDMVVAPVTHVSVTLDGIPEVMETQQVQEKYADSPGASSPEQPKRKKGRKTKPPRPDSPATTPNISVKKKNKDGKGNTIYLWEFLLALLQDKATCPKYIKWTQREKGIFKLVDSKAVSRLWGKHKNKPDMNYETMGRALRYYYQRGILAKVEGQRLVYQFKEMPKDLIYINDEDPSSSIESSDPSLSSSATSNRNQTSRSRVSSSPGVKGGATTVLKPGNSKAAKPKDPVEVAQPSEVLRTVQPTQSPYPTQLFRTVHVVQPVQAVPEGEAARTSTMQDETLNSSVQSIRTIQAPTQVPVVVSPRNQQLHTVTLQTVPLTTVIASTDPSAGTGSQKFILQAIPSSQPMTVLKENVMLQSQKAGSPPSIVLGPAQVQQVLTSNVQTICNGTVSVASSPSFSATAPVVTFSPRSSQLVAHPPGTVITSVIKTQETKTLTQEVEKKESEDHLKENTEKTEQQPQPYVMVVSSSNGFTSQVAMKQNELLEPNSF
ETV5, sequence (P41161 whole entry): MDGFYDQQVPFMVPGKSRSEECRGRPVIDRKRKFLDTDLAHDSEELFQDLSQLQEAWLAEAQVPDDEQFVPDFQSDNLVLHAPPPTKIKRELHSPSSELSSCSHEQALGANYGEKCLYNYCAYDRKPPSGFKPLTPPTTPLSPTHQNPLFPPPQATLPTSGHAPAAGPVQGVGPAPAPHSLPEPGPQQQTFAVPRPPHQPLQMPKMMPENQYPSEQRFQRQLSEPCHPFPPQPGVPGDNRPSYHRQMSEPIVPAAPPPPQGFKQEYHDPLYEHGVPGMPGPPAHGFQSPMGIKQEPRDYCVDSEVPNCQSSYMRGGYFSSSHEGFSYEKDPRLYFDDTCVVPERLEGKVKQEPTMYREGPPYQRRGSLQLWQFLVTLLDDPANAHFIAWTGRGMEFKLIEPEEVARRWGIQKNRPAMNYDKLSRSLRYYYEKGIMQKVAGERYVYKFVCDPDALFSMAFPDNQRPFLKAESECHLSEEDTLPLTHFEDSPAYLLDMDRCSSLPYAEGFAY

As to GAATAT, the binding signal is 1.08 fold enrichment (6-mer frequency, TF over GST control) in assay [1]; 1.08 fold enrichment (6-mer frequency, TF over GST control) in [2]; 1.11 fold enrichment (6-mer frequency, TF over GST control) in [3]; 1.04 fold enrichment (6-mer frequency, TF over GST control) in [4]; 1.12 fold enrichment (6-mer frequency, TF over GST control) in assay [5]; 1.04 fold enrichment (6-mer frequency, TF over GST control) in assay [6]. Besides, the binding signal was 1.08 fold enrichment (6-mer frequency, TF over GST control) in assay [7]; 1.01 fold enrichment (6-mer frequency, TF over GST control) in [8]; 1.12 fold enrichment (6-mer frequency, TF over GST control) in assay [9]; 1.03 fold enrichment (6-mer frequency, TF over GST control) in [10]; 1.07 fold enrichment (6-mer frequency, TF over GST control) in [11]; 1.67 fold enrichment (6-mer frequency, TF over GST control) in [12]. Further, the binding signal in assay [13] is 1.13 fold enrichment (6-mer frequency, TF over GST control); in [14] it was 1.05 fold enrichment (6-mer frequency, TF over GST control); in [15] it was 1.07 fold enrichment (6-mer frequency, TF over GST control); in assay [16], 1.09 fold enrichment (6-mer frequency, TF over GST control); in assay [17], 1.2 fold enrichment (6-mer frequency, TF over GST control); in [18], 1.03 fold enrichment (6-mer frequency, TF over GST control).

These data come from publication PMC7862700, “An all-to-all approach to the identification of sequence-specific readers for epigenetic DNA modifications on cytosine”.
